Measured values taken from PubChem BioAssay (EPA / NIEHS).
Activity calls are given as the source filed them. The calls were made as follows: active = hit-call score of the fitted dose curve at least 0.9, where 1 is the maximum; inactive = score below 0.9.

Assay: BSK_SAg_PBMCCytotoxicity: PBMC Cytotoxicity Assessment in the BioMAP Diversity Plus: SAg Assay (AID 2283093);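 also: fitted both ways against DMSO so a hit may be loss or gain of signal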
Conditions: primary human HUVEC with PBMC
Method: BSK_SAg is a cell-based, multiplexed-readout assay that uses umbilical vein endothelium and peripheral blood mononuclear cells, a human vascular primary cell co-culture, with measurements taken at 24 hours after chemical dosing in a 96-well plate.BSK_SAg_PBMCCytotoxicity is an assay component measured in the BSK_SAg assay. It measures Alamar blue related to cell death using Alamar Blue Reduction technology.Data from the assay component BSK_SAg_PBMCCytotoxicity was analyzed into 1 assay endpoint. This assay endpoint, BSK_SAg_PBMCCytotoxicity, was analyzed with bidirectional fitting relative to DMSO as the negative control and baseline of activity. Using a type of viability reporter, gain or loss-of-signal activity can be used to understand changes in the viability. Furthermore, this assay endpoint can be referred to as a secondary readout, because this assay has produced multiple assay endpoints where this one serves a viability function. To generalize the intended target to other relatable targets, this assay endpoint is annotated to the cell cycle intended target family, where the subfamily is cytotoxicity.
The levels of cell surface (or secreted, indicated by the prefix "s") biomarker endpoints were measured by ELISA. Overt cytotoxicity to cells in confluent adherent cultures (all systems other than the BT system) was assessed by measuring total protein levels using sulforhodamine B (SRB) staining in parallel cultures at the time of biomarker measurements, indicated as SRB endpoints. For proliferation assays for adherent cell types, individual cell types are cultured at sub-confluence and relative cell numbers quantified by SRB staining at time points optimized for each system (48 h: 3C and CASM3C systems; 72 h: BT and HDF3CGF systems; 96 h: SAg system). SRB was performed by staining cells with 0.1% SRB after fixation with 10% TCA and reading wells at 560 nm.Viability and proliferation of PBMC (T cells) was quantified by Alamar Blue reduction for the SAg and BT systems. For PBMC viability (referred to as PBMC Cytotoxicity within the assay endpoint names), cells were plated (75,000/well in a 96-well plate) and then chemical samples added for 1 h before addition of activators, SEB and TSST-1 (20 ng/mL final concentration each). Cells were incubated for 90 h. Then, Alamar Blue (20 uL/well) (Invitrogen, Cat DAL1100) was added for 6 h, and the plates were read with a fluorescence microplate reader at 546/580 nm (excitation/emission). For PBMC proliferation, cells were plated and activated as above but incubated for only 16 h prior to addition of Alamar Blue. Plates were read after 6 h.

SMILES	outcome	AC50
COP(=O)(OC)SCn1c(=O)oc2cc(Cl)cnc21	inactive	–
CCNc1nc(Cl)nc(NC(C)(C)C#N)n1	inactive	–
CCOC(=O)COc1cc(-c2nn(C)c(OC(F)F)c2Cl)c(F)cc1Cl	inactive	–
CCOP(=S)(OCC)SCCSCC	inactive	–
Nc1nc(N)nc(NC2CC2)n1	inactive	–
C=C(C)[C@H]1Cc2c(ccc3c2O[C@@H]2COc4cc(OC)c(OC)cc4[C@@H]2C3=O)O1	inactive	–
Cc1ccn2nc(S(=O)(=O)Nc3c(F)cccc3F)nc2n1	inactive	–
CCOP(=O)(NC(C)C)Oc1ccc(SC)c(C)c1 (stereo not given)	inactive	–
CCOP(=O)(SC(C)CC)N1CCSC1=O (stereo not given)	inactive	–
O=C(O)c1cc(Oc2ccc(C(F)(F)F)cc2Cl)ccc1[N+](=O)[O-]	inactive	–
CCC(=NOC/C=C/Cl)C1=C(O)CC(C2CCOCC2)CC1=O (stereo not given)	inactive	–
COc1cccc(C(=O)NN(C(=O)c2cc(C)cc(C)c2)C(C)(C)C)c1C	inactive	–
COc1ccc(C(=CC(=O)N2CCOCC2)c2ccc(Cl)cc2)cc1OC	–	9.07 µM (active)
CCC(=O)Nc1ccc(Cl)c(Cl)c1	inactive	–
CCCSP(=O)(OCC)SCCC	inactive	–
CNC(=O)ON=C(SC)C(=O)N(C)C	inactive	–
CCOP(=O)(OCC)Oc1cc(C)nc(C(C)C)n1	inactive	–
CC1(C(=O)Nc2ccc(O)c(Cl)c2Cl)CCCCC1	inactive	–
CNC(=O)Oc1cccc2c1OC(C)(C)O2	inactive	–
CN(C)NC(=O)CCC(=O)O	inactive	–

SMILES	outcome	AC50
FC(F)C(F)(F)OCC(Cn1cncn1)c1ccc(Cl)cc1Cl (stereo not given)	inactive	–
CCCSP(=O)(OCC)Oc1ccc(Br)cc1Cl (stereo not given)	–	32.9 µM (active)
CC(C)N(C(=O)SCC(Cl)=C(Cl)Cl)C(C)C	–	36.5 µM (active)
COP(=O)(OC)OC(Br)C(Cl)(Cl)Br (stereo not given)	–	14.7 µM (active)
CC(C)=CC1C(C(=O)OCN2C(=O)C3=C(CCCC3)C2=O)C1(C)C (stereo not given)	–	26.1 µM (active)
CN(C)[C@@H]1C(=O)C(C(N)=O)=C(O)[C@@]2(O)C(=O)C3=C(O)c4c(O)cccc4[C@@](C)(O)[C@H]3[C@H](O)[C@@H]12	inactive	–
CC(Oc1cccc(Cl)c1)C(=O)O (stereo not given)	inactive	–
C#CC(C)(C)NC(=O)c1cc(Cl)cc(Cl)c1	inactive	–
CCOC(=O)CC(SP(=O)(OC)OC)C(=O)OCC (stereo not given)	inactive	–
CNC(=O)ON=C(C)SC	inactive	–
Cc1cc(C2CC2)nc(Nc2ccccc2)n1	–	7.66 µM (active)
CC(=NC#N)N(C)Cc1ccc(Cl)nc1	inactive	–
S=C1NCCN1	inactive	–
CCc1cccc(CC)c1N(COC)C(=O)CCl	inactive	–
CCCCSP(=O)(SCCCC)SCCCC	–	34.8 µM (active)
CCC(CC)Nc1c([N+](=O)[O-])cc(C)c(C)c1[N+](=O)[O-]	–	29.2 µM (active)
CCOP(=S)(Oc1cnc(C(C)(C)C)nc1)OC(C)C (stereo not given)	–	36.7 µM (active)
Cc1nn(-c2cc(NS(C)(=O)=O)c(Cl)cc2Cl)c(=O)n1C(F)F	inactive	–
CC(C)[C@H](C(=O)O[C@H](C#N)c1cccc(Oc2ccccc2)c1)c1ccc(Cl)cc1	–	4.84 µM (active)
N#CSCSC#N	–	3.25 µM (active)
